Assay results published in PubChem BioAssay (EPA / NIEHS).
Records with an inconclusive call do not appear. Calls of active or inactive are those of the source. How the source made its calls, unless noted: active means hit-call score of the fitted dose curve at least 0.9, where 1 is the maximum; inactive means score below 0.9.

Key:
[1] = read-out: Intercellular Adhesion Molecule 1 (ICAM1), ICAM1 (gene 3383); assay: BSK_3C_ICAM1: BioMAP Diversity Plus: 3C Assay for Intercellular Adhesion Molecule 1 (ICAM1) Biomarker Activity (AID 2283003); conditions: primary human endothelial cells (HUVEC); actives raise or lower the signal
Method in brief: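 ELISA read-out of ICAM-1; HUVEC (primary human), 3C system, 24 h post-dosing; bidirectional fit vs DMSO baseline.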

[2] = target: human Retinoic Acid Receptor beta (RARb), RARB (gene 5915) (UniProt P10826); assay: ATG_RARb_TRANS: Attagene TRANS-FACTORIAL HepG2 Assay for human Retinoic Acid Receptor beta (AID 2283004; active means hit-call score of the fitted dose curve at least 0.9, where 1 is the maximum)
Method in brief: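 Readout is reporter mRNA induction: RNA reverse-transcribed, PCR-amplified, FAM-labelled, HpaI-cut and resolved by capillary electrophoresis. Transiently transfected HepG2 cells carrying exogenous NR–Gal4 chimeras were dosed for 24 h; activity fitted upward relative to DMSO.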

[3] = BSK_3C_Proliferation: Cell Proliferation Assessment in the BioMAP Diversity Plus: 3C Assay (AID 2283006); conditions: primary human endothelial cells (HUVEC);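 on AC50: potency may reflect either rise or fall in cell number versus DMSO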
Method in brief: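 HUVEC, sub-confluent; 48 h chemical exposure; 10% TCA fix, 0.1% SRB stain, A560 total protein. Gain or loss of signal fitted both directions vs DMSO control.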

[4] = target: Peroxisome proliferator-activated receptor gamma (Homo sapiens) (UniProt P37231); assay: ATG_PPARg_TRANS: Attagene TRANS-FACTORIAL HepG2 Assay for human Peroxisome Proliferator-activated Receptor-gamma (PPARg) (AID 2283007; active means hit-call score of the fitted dose curve at least 0.9, where 1 is the maximum)
Method in brief: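 After 24 h of chemical exposure, transfected HepG2 cells carrying PPARγ-Gal4 chimera reporter constructs are lysed for RNA. Reporter transcripts are measured by RT-PCR and capillary electrophoresis with fluorescent labelling, and gain of signal is fitted versus DMSO.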

[5] = target: Nuclear receptor subfamily 1 group I member 2 (Homo sapiens) (UniProt O75469); assay: ATG_PXR_TRANS: Attagene TRANS-FACTORIAL HepG2 Assay for human Pregnane X Receptor (PXR) (AID 2283008; active means hit-call score of the fitted dose curve at least 0.9, where 1 is the maximum)
Method in brief: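 Multiplexed TRANS reporter panel in HepG2; this component tracks PXR-Gal4-driven reporter mRNA after 24 h dosing, measured by RT-PCR with capillary electrophoresis fluorescence, fitted against DMSO.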

[6] = target: human RAR-related Orphan Receptor beta (RORb), RORB (gene 6096) (UniProt Q92753); assay: ATG_RORb_TRANS: Attagene TRANS-FACTORIAL HepG2 Assay for human RAR-related Orphan Receptor beta (RORb) (AID 2283010; active means hit-call score of the fitted dose curve at least 0.9, where 1 is the maximum)
Method in brief: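 HepG2, transient MRTU transfection (GAL4-UAS reporters, exogenous NR-Gal4 chimeras); 24 h compound exposure; total RNA → RT-PCR → 6-FAM primer extension → HpaI digest → CE fluorescence. Positive direction vs DMSO baseline.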

[7] = read-out: E-selectin (Homo sapiens) (UniProt P16581); assay: BSK_3C_Eselectin: BioMAP Diversity Plus: 3C Assay for Eselectin Biomarker Activity (AID 2283015); conditions: primary human endothelial cells (HUVEC); actives raise or lower the signal
Method in brief: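 HUVEC, 3C stimulation; compound exposure 24 h; E-selectin by ELISA; gain- or loss-of-signal fitted bidirectionally vs DMSO baseline.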

[8] = read-out: Interleukin-1 alpha (IL1a), IL1A (gene 3552); assay: BSK_BE3C_IL1a: BioMAP Diversity Plus: BE3C Assay for Interleukin-1 alpha (IL1a) Biomarker Activity (AID 2283016); conditions: primary human bronchial epithelial cells; actives raise or lower the signal
Method in brief: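 ELISA read-out of IL-1a from human lung bronchial epithelial primary cells, 24 h post-dose. Gain or loss of signal fitted relative to DMSO negative control.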

[9] = read-out: Human Leukocyte Antigen - DR isotype (HLADR), HLA-DRA (gene 3122); assay: BSK_3C_HLADR: BioMAP Diversity Plus: 3C Assay for Human Leukocyte Antigen - DR isotype (HLADR) Biomarker Activity (AID 2283019); conditions: primary human endothelial cells (HUVEC); actives raise or lower the signal
Method in brief: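 HUVEC, 3C stimulation, 24 h post-dose; HLA-DR by ELISA; bidirectional curve fit vs DMSO baseline; gain or loss of signal scored.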

[10] = read-out: Interleukin-8 (IL8), CXCL8 (gene 3576); assay: BSK_3C_IL8: BioMAP Diversity Plus: 3C Assay for Interleukin-8 (IL8) Biomarker Activity (AID 2283020); conditions: primary human endothelial cells (HUVEC); actives raise or lower the signal
Method in brief: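 HUVEC, 3C stimulation; 24 h compound exposure; IL-8 read by ELISA; gain or loss of signal fitted relative to DMSO control.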

[11] = read-out: Monokine induced gamma interferon (MIG), CXCL9 (gene 4283); assay: BSK_3C_MIG: BioMAP Diversity Plus: 3C Assay for Monokine induced gamma interferon (MIG) Biomarker Activity (AID 2283021); conditions: primary human endothelial cells (HUVEC); actives raise or lower the signal;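 on AC50: MIG protein level measured by immunoassay in the treated endothelial cultures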
Method in brief: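 HUVEC, 3C system; 24 h chemical exposure; MIG by ELISA; bidirectional fit vs DMSO baseline.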

[12] = target: human RAR-related Orphan Receptor gamma (RORg), RORC (gene 6097) (UniProt P51449); assay: ATG_RORg_TRANS: Attagene TRANS-FACTORIAL HepG2 Assay for human RAR-related Orphan Receptor gamma (RORg) (AID 2283011; active means hit-call score of the fitted dose curve at least 0.9, where 1 is the maximum)
Method in brief: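 Transient MRTU transfection of HepG2 (TRANS format, exogenous NR-Gal4 chimera). 24 h dosing. Total RNA → oligo(dT) RT → PCR → 6-FAM labelling → HpaI cut → CE. Gain vs DMSO.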

[13] = target: Retinoic acid receptor RXR-alpha (Homo sapiens) (UniProt P19793); assay: ATG_RXRa_TRANS: Attagene TRANS-FACTORIAL HepG2 Assay for human Retinoid X Receptor alpha (RXRa) (AID 2283012; active means hit-call score of the fitted dose curve at least 0.9, where 1 is the maximum)
Method in brief: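 Read-out: fluorescent reporter-transcript fragments quantified by capillary electrophoresis after RT-PCR. Transiently transfected HepG2 cells carrying GAL4-UAS reporters and NR-GAL4 chimeras were exposed to chemical for 24 h; activity scored as increase over DMSO.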

[14] = target: human Retinoid X Receptor beta (RXRb), RXRB (gene 6257) (UniProt P28702); assay: ATG_RXRb_TRANS: Attagene TRANS-FACTORIAL HepG2 Assay for human Retinoid X Receptor beta (RXRb) (AID 2283013; active means hit-call score of the fitted dose curve at least 0.9, where 1 is the maximum)
Method in brief: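 Read-out: reporter mRNA induction via RT-PCR plus capillary electrophoresis fluorescence, analysed as signal increase relative to DMSO. Cells were human HepG2, transiently transfected with GAL4-UAS reporter constructs and chimeric receptor-Gal4 fusions, dosed for 24 h.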

[15] = read-out: Monocyte Chemoattractant Protein-1 (MCP1), CCL2 (gene 6347); assay: BSK_3C_MCP1: BioMAP Diversity Plus: 3C Assay for Monocyte Chemoattractant Protein-1 (MCP1) Biomarker Activity (AID 2283017); conditions: primary human endothelial cells (HUVEC); actives raise or lower the signal
Method in brief: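 HUVEC, 3C system; 24 h chemical exposure; MCP-1 by ELISA; bidirectional curve fit vs DMSO baseline.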

[16] = target: human Vitamin D Receptor (VDR), VDR (gene 7421) (UniProt P11473); assay: ATG_VDR_TRANS: Attagene TRANS-FACTORIAL HepG2 Assay for human Vitamin D Receptor (VDR) (AID 2283022; active means hit-call score of the fitted dose curve at least 0.9, where 1 is the maximum)
Method in brief: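 RT-PCR/capillary electrophoresis read-out of reporter mRNA induction in transiently transfected HepG2; 24 h dosing; chimeric NR-Gal4 (TRANS format); gain-of-signal fit against DMSO baseline.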

[17] = target: Retinoic acid receptor alpha (Homo sapiens) (UniProt P10276); assay: ATG_RARa_TRANS: Attagene TRANS-FACTORIAL HepG2 Assay for human Retinoic Acid Receptor alpha (RARa) (AID 2283005; active means hit-call score of the fitted dose curve at least 0.9, where 1 is the maximum)
Method in brief: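 HepG2 transiently transfected with multiplex GAL4-UAS reporter units including a human RARa–GAL4 chimera; 24 h compound exposure. Reporter mRNA quantified by RT-PCR, 6-FAM labeling and capillary electrophoresis; gain of signal versus DMSO.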

[18] = target: human Retinoic Acid Receptor gamma (RARg), RARG (gene 5916) (UniProt P13631); assay: ATG_RARg_TRANS: Attagene TRANS-FACTORIAL HepG2 Assay for human Retinoic Acid Receptor gamma (RARg) (AID 2283009; active means hit-call score of the fitted dose curve at least 0.9, where 1 is the maximum)
Method in brief: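 Readout: reporter transcript levels via RT-PCR, 6-FAM primer-extension labelling, HpaI digestion and capillary electrophoresis. Cells: HepG2 carrying transfected RARg-GAL4 chimera plus UAS reporter set. Dosing 24 h; DMSO negative control.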

[19] = target: human Thyroid Receptor alpha (THRa1), THRA (gene 7067) (UniProt P10827); assay: ATG_THRa1_TRANS: Attagene TRANS-FACTORIAL HepG2 Assay for human Thyroid Receptor alpha (THRa1) (AID 2283014; active means hit-call score of the fitted dose curve at least 0.9, where 1 is the maximum)
Method in brief: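 Transient HepG2 transfection, NR-Gal4 chimera driving GAL4-UAS reporters; 24 h compound exposure; total RNA, oligo(dT) RT, PCR, fluorescent primer extension, capillary electrophoresis. Upward direction vs DMSO control.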

[20] = read-out: Monocyte Chemoattractant Protein-1 (MCP1), CCL2 (gene 6347); assay: BSK_4H_MCP1: BioMAP Diversity Plus: 4H Assay for Monocyte Chemoattractant Protein-1 (MCP1) Biomarker Activity (AID 2283018); conditions: primary human endothelial cells (HUVEC); actives raise or lower the signal
Method in brief: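 HUVEC primary cells, 24 h post-dose, MCP-1 by ELISA. Gain or loss of signal fitted bidirectionally vs DMSO baseline. Cytotoxicity: SRB stain (0.1% after 10% TCA fixation), read 560 nm, parallel cultures.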

Measured: AC50

Sequence of human RAR-related Orphan Receptor gamma (RORg), RORC (gene 6097) (P51449 whole entry, looked up, the tested form may be a part): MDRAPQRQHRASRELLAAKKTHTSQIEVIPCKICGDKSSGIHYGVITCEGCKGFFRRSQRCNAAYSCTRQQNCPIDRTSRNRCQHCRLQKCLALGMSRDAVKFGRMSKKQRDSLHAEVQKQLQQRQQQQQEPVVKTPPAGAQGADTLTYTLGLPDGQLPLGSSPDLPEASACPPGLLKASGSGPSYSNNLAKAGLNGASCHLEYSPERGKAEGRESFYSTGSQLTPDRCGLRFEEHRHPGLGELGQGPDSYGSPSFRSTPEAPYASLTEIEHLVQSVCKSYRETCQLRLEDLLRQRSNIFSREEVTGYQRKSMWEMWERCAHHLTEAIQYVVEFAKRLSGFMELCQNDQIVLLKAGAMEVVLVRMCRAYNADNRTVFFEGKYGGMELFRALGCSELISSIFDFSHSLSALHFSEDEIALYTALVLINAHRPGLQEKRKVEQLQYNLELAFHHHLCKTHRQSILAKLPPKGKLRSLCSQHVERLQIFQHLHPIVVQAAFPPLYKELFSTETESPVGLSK
Sequence of human Vitamin D Receptor (VDR), VDR (gene 7421) (P11473 whole entry, looked up, the tested form may be a part): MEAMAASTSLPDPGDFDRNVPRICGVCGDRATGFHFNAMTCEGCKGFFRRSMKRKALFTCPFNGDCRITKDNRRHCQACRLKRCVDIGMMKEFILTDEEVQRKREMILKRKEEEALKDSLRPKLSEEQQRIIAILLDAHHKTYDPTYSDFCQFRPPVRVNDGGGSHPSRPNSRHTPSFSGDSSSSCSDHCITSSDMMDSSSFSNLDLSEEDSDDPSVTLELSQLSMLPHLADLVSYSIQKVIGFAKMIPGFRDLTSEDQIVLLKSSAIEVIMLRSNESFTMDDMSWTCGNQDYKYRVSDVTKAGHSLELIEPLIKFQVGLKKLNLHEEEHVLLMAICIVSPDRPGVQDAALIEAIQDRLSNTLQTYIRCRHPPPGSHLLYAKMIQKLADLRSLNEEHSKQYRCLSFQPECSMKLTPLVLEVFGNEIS
Sequence of Peroxisome proliferator-activated receptor gamma (Homo sapiens) (P37231 whole entry, looked up, the tested form may be a part): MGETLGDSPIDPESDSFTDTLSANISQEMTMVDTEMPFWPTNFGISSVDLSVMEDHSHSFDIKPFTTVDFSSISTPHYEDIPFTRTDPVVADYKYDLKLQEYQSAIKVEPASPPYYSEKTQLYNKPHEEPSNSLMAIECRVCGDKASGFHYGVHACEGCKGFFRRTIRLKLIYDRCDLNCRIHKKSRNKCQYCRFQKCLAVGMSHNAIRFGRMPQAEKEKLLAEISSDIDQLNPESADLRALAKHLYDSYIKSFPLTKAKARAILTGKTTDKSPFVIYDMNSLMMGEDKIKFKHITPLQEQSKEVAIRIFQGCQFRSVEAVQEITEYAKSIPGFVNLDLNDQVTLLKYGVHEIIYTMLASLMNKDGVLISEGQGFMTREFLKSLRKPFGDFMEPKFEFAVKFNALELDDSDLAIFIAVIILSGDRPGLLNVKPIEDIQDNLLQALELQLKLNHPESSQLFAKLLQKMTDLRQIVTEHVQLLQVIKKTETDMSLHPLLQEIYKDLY
Sequence of Retinoic acid receptor RXR-alpha (Homo sapiens) (P19793 whole entry, looked up, the tested form may be a part): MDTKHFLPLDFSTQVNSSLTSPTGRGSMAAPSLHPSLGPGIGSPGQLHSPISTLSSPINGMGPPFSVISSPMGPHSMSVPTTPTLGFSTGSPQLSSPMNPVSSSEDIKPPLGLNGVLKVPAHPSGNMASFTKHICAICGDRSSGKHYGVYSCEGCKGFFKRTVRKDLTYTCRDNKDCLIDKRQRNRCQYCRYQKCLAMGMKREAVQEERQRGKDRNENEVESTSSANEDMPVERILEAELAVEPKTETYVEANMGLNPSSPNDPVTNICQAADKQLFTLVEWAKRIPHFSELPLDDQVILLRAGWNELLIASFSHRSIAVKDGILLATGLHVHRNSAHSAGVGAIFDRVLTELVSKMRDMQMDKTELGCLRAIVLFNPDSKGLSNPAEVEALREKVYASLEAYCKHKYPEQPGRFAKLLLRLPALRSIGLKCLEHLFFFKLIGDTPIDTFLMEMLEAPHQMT
Sequence of Nuclear receptor subfamily 1 group I member 2 (Homo sapiens) (O75469 whole entry, looked up, the tested form may be a part): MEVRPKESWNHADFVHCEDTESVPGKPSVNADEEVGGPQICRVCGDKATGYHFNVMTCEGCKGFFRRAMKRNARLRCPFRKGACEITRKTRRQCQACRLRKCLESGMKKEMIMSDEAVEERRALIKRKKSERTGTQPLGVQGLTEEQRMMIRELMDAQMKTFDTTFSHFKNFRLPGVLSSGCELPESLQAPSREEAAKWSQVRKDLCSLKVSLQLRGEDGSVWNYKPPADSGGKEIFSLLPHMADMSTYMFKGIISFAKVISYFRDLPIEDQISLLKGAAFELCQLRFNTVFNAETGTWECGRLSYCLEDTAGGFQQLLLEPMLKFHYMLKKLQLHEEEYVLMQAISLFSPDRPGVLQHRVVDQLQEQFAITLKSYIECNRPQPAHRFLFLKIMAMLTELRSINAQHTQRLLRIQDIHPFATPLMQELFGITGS
Sequence of E-selectin (Homo sapiens) (P16581 whole entry, looked up): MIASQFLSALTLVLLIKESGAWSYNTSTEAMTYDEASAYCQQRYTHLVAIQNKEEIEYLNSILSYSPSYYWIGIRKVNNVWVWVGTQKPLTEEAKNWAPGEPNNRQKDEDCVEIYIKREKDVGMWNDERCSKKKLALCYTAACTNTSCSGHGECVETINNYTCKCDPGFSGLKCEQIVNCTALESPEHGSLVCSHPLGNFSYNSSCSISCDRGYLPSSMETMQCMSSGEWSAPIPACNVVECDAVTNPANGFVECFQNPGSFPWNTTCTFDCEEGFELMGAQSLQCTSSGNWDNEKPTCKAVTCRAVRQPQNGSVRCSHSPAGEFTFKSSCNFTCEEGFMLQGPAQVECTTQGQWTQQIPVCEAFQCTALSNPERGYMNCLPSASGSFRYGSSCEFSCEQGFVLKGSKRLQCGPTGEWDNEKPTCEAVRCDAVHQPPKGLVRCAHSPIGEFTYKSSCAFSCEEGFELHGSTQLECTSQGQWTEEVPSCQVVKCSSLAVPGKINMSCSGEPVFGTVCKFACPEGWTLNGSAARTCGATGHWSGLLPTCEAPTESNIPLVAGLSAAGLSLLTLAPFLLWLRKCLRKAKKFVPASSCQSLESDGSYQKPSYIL
Sequence of human Retinoid X Receptor beta (RXRb), RXRB (gene 6257) (P28702 whole entry, looked up, the tested form may be a part): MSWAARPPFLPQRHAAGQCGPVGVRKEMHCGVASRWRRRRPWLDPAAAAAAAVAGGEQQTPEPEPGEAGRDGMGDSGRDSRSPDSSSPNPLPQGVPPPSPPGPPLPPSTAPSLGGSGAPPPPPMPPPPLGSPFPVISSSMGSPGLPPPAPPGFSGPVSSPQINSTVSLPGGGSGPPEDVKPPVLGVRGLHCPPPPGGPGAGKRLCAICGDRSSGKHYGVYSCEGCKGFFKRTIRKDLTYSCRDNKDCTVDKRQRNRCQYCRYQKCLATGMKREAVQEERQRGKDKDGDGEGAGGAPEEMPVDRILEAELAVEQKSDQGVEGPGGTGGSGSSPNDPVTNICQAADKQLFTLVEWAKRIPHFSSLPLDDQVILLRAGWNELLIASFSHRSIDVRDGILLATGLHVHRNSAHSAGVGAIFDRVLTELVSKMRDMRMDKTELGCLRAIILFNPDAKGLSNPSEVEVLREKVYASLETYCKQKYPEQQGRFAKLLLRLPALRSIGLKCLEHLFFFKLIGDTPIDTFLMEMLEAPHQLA
Sequence of human RAR-related Orphan Receptor beta (RORb), RORB (gene 6096) (Q92753 whole entry, looked up, the tested form may be a part): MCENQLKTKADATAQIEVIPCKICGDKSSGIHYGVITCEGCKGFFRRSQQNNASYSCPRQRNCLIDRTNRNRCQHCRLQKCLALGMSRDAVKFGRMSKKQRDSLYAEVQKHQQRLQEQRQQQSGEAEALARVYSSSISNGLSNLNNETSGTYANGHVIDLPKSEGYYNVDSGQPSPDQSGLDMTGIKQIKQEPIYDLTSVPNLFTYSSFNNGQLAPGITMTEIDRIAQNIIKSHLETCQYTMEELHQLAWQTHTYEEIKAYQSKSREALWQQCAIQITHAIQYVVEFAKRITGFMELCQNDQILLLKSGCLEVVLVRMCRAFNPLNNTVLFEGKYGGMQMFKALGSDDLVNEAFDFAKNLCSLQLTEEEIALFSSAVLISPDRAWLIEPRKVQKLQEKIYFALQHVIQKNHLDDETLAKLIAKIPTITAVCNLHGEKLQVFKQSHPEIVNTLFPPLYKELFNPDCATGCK
Sequence of human Retinoic Acid Receptor gamma (RARg), RARG (gene 5916) (P13631 whole entry, looked up, the tested form may be a part): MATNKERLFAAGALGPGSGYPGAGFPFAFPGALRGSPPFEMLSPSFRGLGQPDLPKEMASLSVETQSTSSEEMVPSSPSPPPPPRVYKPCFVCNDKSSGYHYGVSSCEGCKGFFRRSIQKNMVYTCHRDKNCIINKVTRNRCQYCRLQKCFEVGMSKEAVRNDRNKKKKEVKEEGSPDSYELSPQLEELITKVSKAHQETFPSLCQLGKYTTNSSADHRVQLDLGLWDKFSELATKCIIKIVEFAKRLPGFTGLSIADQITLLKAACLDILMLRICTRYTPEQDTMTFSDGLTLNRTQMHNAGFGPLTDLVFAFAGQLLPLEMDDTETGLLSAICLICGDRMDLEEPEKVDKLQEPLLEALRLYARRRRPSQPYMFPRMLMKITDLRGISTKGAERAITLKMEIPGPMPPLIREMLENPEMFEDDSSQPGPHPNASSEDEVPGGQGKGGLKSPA
Sequence of human Retinoic Acid Receptor beta (RARb), RARB (gene 5915) (P10826 whole entry, looked up, the tested form may be a part): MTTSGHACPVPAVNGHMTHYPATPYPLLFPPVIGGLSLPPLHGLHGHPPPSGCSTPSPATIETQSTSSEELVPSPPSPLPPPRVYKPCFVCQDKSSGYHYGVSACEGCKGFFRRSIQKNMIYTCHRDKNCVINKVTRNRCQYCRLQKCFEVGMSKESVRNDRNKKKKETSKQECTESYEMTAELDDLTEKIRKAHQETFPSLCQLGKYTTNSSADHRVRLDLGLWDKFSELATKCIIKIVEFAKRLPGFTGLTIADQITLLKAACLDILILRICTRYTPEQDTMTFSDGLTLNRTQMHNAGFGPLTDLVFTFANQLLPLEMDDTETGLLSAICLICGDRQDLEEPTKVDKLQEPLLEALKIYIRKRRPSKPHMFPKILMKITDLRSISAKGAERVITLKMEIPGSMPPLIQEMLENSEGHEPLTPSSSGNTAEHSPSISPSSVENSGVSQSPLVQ

CC(C)=CCCC(C)CCO (stereo not drawn)
inactive: [1] | [2] | [3] | [5] | [6] | [7] | [8] | [9] | [10] | [11]
active: [4] 42.6 µM

COc1ccc2sc(C(=O)Nc3nnn[nH]3)c(OC(C)C)c2c1
inactive: [5] | [12] | [13] | [14] | [16]
active: [1] 26.4 µM | [3] 9.42 µM | [4] 22.9 µM | [7] 19.9 µM | [8] 12.2 µM | [15] 12.3 µM | [9] 7.28 µM | [10] 17.9 µM | [11] 16.1 µM

CCCCC(CC)COC(=O)c1ccc(C(=O)OCC(CC)CCCC)cc1 (stereo not drawn)
active: [14] 49.7 µM
not listed: [2] | [4] | [5] | [13] | [16]
inactive: all other assays above

COC(=O)c1c(Cl)c(Cl)c(C(=O)OC)c(Cl)c1Cl
active: [3] 14.6 µM | [4] 35.9 µM | [14] 30.8 µM
not listed: [2] | [6] | [16] | [17] | [18] | [19]
inactive: all other assays above

CC(C)=CCCC(C)=CC=O
active: [4] 21 µM | [5] 4.42 µM
not listed: [2] | [6] | [15] | [17] | [18] | [19]
inactive: all other assays above

Oc1ccc2c(c1)-c1ccccc1C2
active: [3] 15.4 µM | [14] 26.2 µM
not listed: [2] | [6] | [12] | [15] | [17]
inactive: all other assays above

CC(O)CN(CCN(CC(C)O)CC(C)O)CC(C)O (stereo not drawn)
not listed: [4] | [6] | [17] | [18] | [19]
inactive: all other assays above
